High-throughput results as filed in PubChem BioAssay.
Shown are actives, neighbours in structure and some others; about 2.3% of the full set was active somewhere.
M1 ag = human M1 muscarinic receptor agonists, primary screen, Fluo-8 calcium fluorescence, CHO-K1 cells, HTS. Muscarinic acetylcholine receptor M1 (Homo sapiens), P11229. CHO-K1 hM1, agonist mode; 0% DMSO, 100% acetylcholine EC100. activation, % at 3 µM. 360,000 tested, 0.33% active. AID 588814, 2011;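 active means activation above the run's mean compound activation plus 3 SD, cut at about 16% in these data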;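 further: peak over basal fluorescence ratio within a 140 s kinetic read after compound addition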
Target sequence (P11229 whole entry, looked up): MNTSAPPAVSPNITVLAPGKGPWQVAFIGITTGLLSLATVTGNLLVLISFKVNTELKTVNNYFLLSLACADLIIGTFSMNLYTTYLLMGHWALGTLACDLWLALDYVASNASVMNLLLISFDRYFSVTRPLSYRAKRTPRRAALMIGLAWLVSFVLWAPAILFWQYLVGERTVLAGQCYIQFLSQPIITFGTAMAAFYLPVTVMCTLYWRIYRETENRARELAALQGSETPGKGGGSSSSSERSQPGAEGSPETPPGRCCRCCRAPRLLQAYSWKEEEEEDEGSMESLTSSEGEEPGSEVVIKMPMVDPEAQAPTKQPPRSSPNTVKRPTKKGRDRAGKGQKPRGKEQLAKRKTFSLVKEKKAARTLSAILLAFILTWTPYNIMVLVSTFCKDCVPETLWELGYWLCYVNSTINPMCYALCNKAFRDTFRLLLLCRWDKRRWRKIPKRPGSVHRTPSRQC
CHRM1 antagonist = human M1 muscarinic receptor antagonists, primary screen, CHO-K1 cells, Fluo-8 calcium fluorescence, 1536-well | 360,000 tested, 1.3% active | AID 588852, 2011 | inhibition, % at 3 µM | Muscarinic acetylcholine receptor M1 (Homo sapiens), P11229 | CHO-K1 hM1, ACh EC80 antagonist;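 active means percent inhibition above its own plate's cutoff, namely the mean of that plate's compound wells plus 3 SD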;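 further: peak over basal fluorescence ratio during 140 s after agonist addition; 0% = ACh EC80 plus DMSO and 100% = DMSO alone without agonist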
CHO-K1 Ca antag = M1 antagonist counterscreen hit in parental CHO-K1 cells; ATP-induced calcium, Fluo-8 fluorescence; inhibition, % at 3 µM; 360,000 tested, 0.6% active; AID 602250;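 active means inhibition above a per-plate cutoff, the plate's mean sample inhibition plus 3 SD, cut at about 24% in these data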;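 further: 0% = DMSO plus EC80 ATP and 100% = DMSO alone without ATP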
M1 PAM parental = nonselective calcium activators in parental CHO-K1 cells, primary screen, counter-screen for M1 PAM project, cell-based, Fluo-8 calcium fluorescence, full deck, 1536-well | ATP EC20; 0% at ATP EC20, 100% at ATP max | activation, % at 3 µM | 360,000 tested, 0.02% active;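 active means activation above the run cutoff, the mean activation of all test compounds plus 3 SD, cut at about 40% in these data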;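 further: peak over basal fluorescence ratio in a 140 s read after ATP addition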
M1 PAM = human M1 muscarinic receptor positive allosteric modulators, primary screen, CHO-K1 cells, Fluo-8 calcium fluorescence, 1536-well. 360,000 tested, 0.088% active. activation, % at 3 µM. AID 588819, 2011. CHO-K1 hM1, ACh EC20; 0% = ACh EC20, 100% = maximal ACh; in the data active means activation above about 19%, passing the limit was not always enough
M1 ag parental = counter-screen for M1 agonists: effect in parental CHO-K1 cells; Fluo-8 calcium fluorescence; scaled to maximal ATP response, vehicle zero; activation, % at 3 µM; 360,000 tested, 0.48% active; AID 602248, 2012; in the data active means activation above about 15%;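 further: untransfected CHO-K1 host cells lacking M1 receptor as counterscreen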
* = called active by the depositor.

`N#Cc1c(-c2ccccc2)nc(SCC(=O)N2c3ccccc3Sc3ccccc32)[nH]c1=O` gave M1 ag 0, CHRM1 antagonist -18, CHO-K1 Ca antag -5, M1 PAM parental 15, M1 PAM 11 and M1 ag parental -1.
Screening CC(NC(=S)Nc1ccccc1C(F)(F)F)C1CC2CCC1C2 (stereo not drawn) returned M1 ag 2, CHRM1 antagonist -8, CHO-K1 Ca antag 0, M1 PAM parental 0, M1 PAM 12 and M1 ag parental 0.
For O=C(c1ccccn1)N1CCCC(N2CCN(c3ccccc3)CC2)C1 (stereo not drawn) the results were M1 ag -2, CHRM1 antagonist -7, CHO-K1 Ca antag -12, M1 PAM parental 13, M1 PAM 8 and M1 ag parental 0.
O=C(COc1ccc(Cl)cc1Br)NC(=O)NC1CCCC1 was read as M1 ag -6, CHRM1 antagonist 31*, CHO-K1 Ca antag 20, M1 PAM parental -33, M1 PAM -17 and M1 ag parental -1.
For COC(=O)C(CC(=O)c1ccc(Cl)cc1)c1ccc(C)cc1 (stereo not drawn) the results were M1 ag -5, CHRM1 antagonist 5, CHO-K1 Ca antag -2, M1 PAM parental -4, M1 PAM 33* and M1 ag parental -1.
`CCCCCCCCCCn1ccc(=N)cc1` gave M1 ag -8, CHRM1 antagonist 63*, CHO-K1 Ca antag 7, M1 PAM parental 2, M1 PAM -25 and M1 ag parental 0.
For OCCC1CN(Cc2cnc(-c3ccccc3)s2)CCN1C1CCCC1 (stereo not drawn) the results were M1 ag -10, CHRM1 antagonist 39*, CHO-K1 Ca antag 13, M1 PAM parental -10, M1 PAM -28 and M1 ag parental 0.
Screening C=CCN1C(=NC(=O)CCC(=O)O)SC2CS(=O)(=O)CC21 (stereo not drawn) returned M1 ag -3, CHRM1 antagonist 0, CHO-K1 Ca antag -2, M1 PAM parental 0, M1 PAM 1 and M1 ag parental 0.
For O=C(N/N=C/c1ccccc1Br)c1ccc(CSc2cccc3cccnc23)cc1 the results were M1 ag 3, CHRM1 antagonist -8, CHO-K1 Ca antag -8, M1 PAM parental 20, M1 PAM 10 and M1 ag parental 5.
Screening COC(=O)c1ccc(NC(=O)CCN2C(=O)C3C4CCC(C4)C3C2=O)cc1 (stereo not drawn) returned M1 ag -3, CHRM1 antagonist 10, CHO-K1 Ca antag 10, M1 PAM parental -14, M1 PAM -4 and M1 ag parental 0.
CC1=CC(C)(C)N(C(=O)c2ccc(F)cc2)c2cc3c(cc21)OCO3 was read as M1 ag 18*, CHRM1 antagonist 10, CHO-K1 Ca antag -5, M1 PAM parental 28, M1 PAM 8 and M1 ag parental 5.
`COc1ccc(C(=O)C2CCCN(Cc3ccc(C#CCCO)cc3)C2)cc1F` (stereo not drawn) gave M1 ag -13, CHRM1 antagonist 58*, CHO-K1 Ca antag 4, M1 PAM parental -11, M1 PAM -33 and M1 ag parental 1.
For O=C(Nc1ccc(S(=O)(=O)N2CCCC2)cc1)c1ccccc1 the results were M1 ag -4, CHRM1 antagonist 5, CHO-K1 Ca antag 6, M1 PAM parental 4, M1 PAM 1 and M1 ag parental 1.
C=CCN1CCN(C(=O)c2ccc3c(c2)OCO3)CC1 was read as M1 ag -4, CHRM1 antagonist -10, CHO-K1 Ca antag -14, M1 PAM parental 19, M1 PAM 9 and M1 ag parental 2.
